# Bioassay records from PubChem BioAssay.
# Tcruzi prolif – inhibitors of T. cruzi proliferation | 77,000 compounds, 5.9% hits | T. cruzi beta-gal in NIH3T3, GalScreen luminescence, 90 h | AID 624255 | inhibition, % at 8.34 µM;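 active = mean inhibition above about 93%, with at least 55% of replicates each passing it, limit read from the data, passing the limit was not always enough; inconclusive = only one of those two conditions holds; inactive = neither condition holds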
# Pf Dd2 growth – blocks growth of Plasmodium falciparum Dd2 parasites; P. falciparum Dd2 growth, SYBR Green, 72 h; active compounds read low; activity change, % at 10 µM; 94,000 compounds, 2.3% hits; in the data active = activity change below about -80%; inconclusive = no clear call, values can overlap the other calls
# C diff growth – C. difficile growth inhibition; Clostridium difficile clinical isolate growth, OD600, 24 h; active compounds read low; growth activity, negative = inhibition, % at 16 µg/mL (by protocol); 86,000 compounds, 0.25% hits;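 active = mean growth activity at or below -80% and every replicate also at or below -80%; inconclusive = mean at or below -80% but some replicate above -80%; inactive = mean growth activity above -80%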;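 note: 0% = DMSO wells and -100% = levofloxacin 16 µg/mL wells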
# Starred values were filed as active, the others as inactive; ? = inconclusive; · = no result shown; ! = a repeat was not active. Hits are enriched below; roughly 6.7% of the tested compounds scored in any of these assays.
SMILES,Tcruzi prolif,Pf Dd2 growth,C diff growth
N#C[C@@H]1[C@H](c2ccc(C#CC3CCCC3)cc2)[C@H](CO)N1C(=O)Nc1ccc(F)cc1,88.1,-67.0,-3.9
N#Cc1ccc(-c2ccc(C3[C@@H]4CN(C(=O)C5CCC5)C[C@H]3N4)cc2)cc1 (some centres undefined),·,-90.9*!,-1.1
C[C@H](CO)N1C[C@H](C)[C@@H](CN(C)Cc2cccc(C(=O)O)c2)Oc2cc(C3=CCCC3)ccc2S1(=O)=O,-41.3,-7.6,-0.5
C[C@H](CO)N1C[C@H](C)[C@@H](CN(C)C(=O)CCN(C)C)OCc2ccccc2-c2c(n(C)c3ccccc23)C1=O,71.5,-85.0*,4.6
O=C(C[C@H]1CC[C@@H]2[C@H](COC[C@H](O)CN2CC2CCCCC2)O1)NCc1ccc(Cl)cc1,83.6,-6.5,·
C[C@H]1CN([C@@H](C)CO)S(=O)(=O)c2ccc(C#Cc3cccnc3)cc2O[C@H]1CN(C)CC1CC1,-1.1,-73.1,·
COc1cccc(CN2[C@@H]3CNC[C@H]2C3c2ccc(/C=C/c3ccccc3)cc2)c1 (some centres undefined),·,-48.2,38.6
C[C@H]1CN([C@@H](C)CO)C(=O)Cc2cc(NC(=O)Nc3ccc(F)cc3)ccc2O[C@H]1CN(C)C(=O)Nc1ccc(F)cc1,9.2,11.8,6.6
O=C(C[C@@H]1CC[C@H]2[C@@H](COC[C@H](O)CN2C(=O)Nc2ccc(Cl)c(Cl)c2)O1)NCc1ccc(F)cc1,14.8,8.0,-83.7*
COc1ccc2c3c([nH]c2c1)[C@H](CO)N(Cc1ccncc1)CC31CN(Cc2ccc(-c3ccccn3)cc2)C1,·,-89.2*,5.3
C[C@@H]1CN([C@H](C)CO)S(=O)(=O)c2ccc(C3=CCCCC3)cc2O[C@@H]1CN(C)C(=O)Cc1ccccc1,102.5,-6.9,9.0
CCCN(C)C[C@@H]1OCCCC[C@H](C)Oc2ccc(NC(=O)c3ccccc3)cc2C(=O)N([C@H](C)CO)C[C@@H]1C,64.9,·,0.2
Cc1ccccc1S(=O)(=O)N(C)C[C@@H]1OCc2ccccc2-c2ccccc2C(=O)N([C@@H](C)CO)C[C@@H]1C,94.1,-57.3,-11.1
COc1ccc(S(=O)(=O)N(C)C[C@H]2OCCCC[C@@H](C)Oc3ccc(N(C)C)cc3C(=O)N([C@H](C)CO)C[C@@H]2C)cc1,36.3,-83.2*!,-2.1
Cc1ccc(S(=O)(=O)Nc2ccc3c(c2)CC(=O)N([C@H](C)CO)C[C@H](C)[C@@H](CN(C)Cc2ccccc2)O3)cc1,·,-8.0,-2.7
C[C@@H]1CN([C@@H](C)CO)C(=O)c2c(c3ccccc3n2C)-c2ccccc2CO[C@H]1CN(C)Cc1ccc(F)cc1,·,-50.3,51.4
C[C@H](NC(=O)[C@H]1[C@H](CO)[C@H]2Cn3c(cccc3=O)[C@H]2N1CC1CC1)c1ccccc1,50.2,4.5,-3.1
CC(=O)N(C)C[C@@H]1Oc2cc(C3=CCCC3)ccc2S(=O)(=O)N([C@@H](C)CO)C[C@H]1C,7.2,·,4.2
COc1ccc(S(=O)(=O)Nc2ccc3c(c2)C(=O)N([C@@H](C)CO)C[C@@H](C)[C@@H](CN(C)S(C)(=O)=O)OCCCC[C@@H](C)O3)cc1,52.2,-18.3,4.0
O=S(=O)(c1ccc(F)cc1)N1C[C@@H]2N[C@H](C1)C2c1ccc(-c2ccc(F)cc2)cc1 (some centres undefined),·,-88.5*!,9.5
COc1ccc(S(=O)(=O)Nc2ccc3c(c2)C(=O)N([C@@H](C)CO)C[C@H](C)[C@@H](CN(C)Cc2ccc(Cl)c(Cl)c2)OCCCC[C@@H](C)O3)cc1,17.6,-91.1*,-5.1
CCNC(=O)C[C@H]1CC[C@H](NC(=O)C2CCOCC2)[C@H](CO)O1,49.1,6.8,12.6
COc1cccc(CN2CC3(CCN(Cc4ccccn4)CC3)c3c([nH]c4cc(OC)ccc34)[C@H]2CO)c1,·,-83.5*,4.6
C[C@H]1CCCCO[C@H](CN(C)S(=O)(=O)c2ccc(Cl)cc2)[C@@H](C)CN([C@@H](C)CO)C(=O)c2cc(NS(=O)(=O)c3ccccc3)ccc2O1,·,-89.7*,0.2
O=C(c1cccnc1)N1CC2(C1)[C@@H](c1ccccc1)[C@@H](CO)N2C(=O)CC1CC1,·,-86.7*,-4.9
CCNC(=O)C[C@@H]1CC[C@@H]2[C@H](COc3ccc(NC(=O)c4cscn4)cc3C(=O)N2C)O1,13.1,-2.2,-4.0
